Assay outcomes: PubChem, National Center for Advancing Translational Sciences (NCATS)
Most compounds without a hit are left out; they make up all but 1.5% or so of the library.
HTT cytoprotect: Huntington cell model cytoprotection by ATP luminescence | PC12 HTT-Q103 induced, cytoprotection, ATP luminescence, 40 h | Potency, µM (highest dose often 56.4 µM), hits mostly activators | actives 0.14% (n = 230,000) | AID 1471; also: nearly all actives have a fitted effect of over 45% in size
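Stable PC12 Q103-GFP cells in serum-supplemented, phenol red-free DMEM; induction by tebufenozide at 100 nM final; compound dose series; cell viability quantified luminescently from ATP.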
Epigenetic reg: epigenetic control regulation, reporter derepression; murine LDR cells, GFP reporter derepression, 30 h; Potency, µM (top dose mostly 53.9 µM), hits mostly activators; actives 0.2% (n = 280,000); AID 1865; also: nearly all actives have a fitted effect of over 60% in size
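Readout is the number of GFP-expressing murine LDR cells, counted by cytometry following washing. Cells were treated with compound for 30 h at 37 C; the stably integrated CMV-GFP locus is normally silent.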
Lamin A splicing: changes lamin A minigene splicing in HeLa cells. HeLa LMNA splicing GFP/RFP minigene ratio, 48 h. Potency, µM (series often up to 46.1 µM), most hits filed as inhibitors. actives 0.01% (n = 200,000); active = well fitted inhibition curve with a large enough effect in the signal ratio, with a control signal flat, not every such curve was filed as active; inconclusive = small, poorly fitted or top-dose-only effect, or effect the other way, or a change in a side signal; the % refers to the signal ratio
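Read-out is the ratio of GFP to DsRed2 object intensity, acquired by 488 nm laser-scanning cytometry on HeLa lamin A-EGFP minigene reporter cells. Compound incubation 48 hrs at 37 °C in Opti-MEM with 2% FBS; DMSO 0.5% final.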
NPSR antagonist: blocks cAMP signaling of the human neuropeptide S receptor; Q6W5P4; CHO-NPSR cells, cAMP TR-FRET, antagonist mode; Potency, µM (highest dose often 38.3 µM), actives largely listed as inhibitors; actives 1% (n = 220,000); AID 1461; also: nearly all actives have a fitted effect of over 50% in size
Target sequence (Q6W5P4 whole entry, looked up): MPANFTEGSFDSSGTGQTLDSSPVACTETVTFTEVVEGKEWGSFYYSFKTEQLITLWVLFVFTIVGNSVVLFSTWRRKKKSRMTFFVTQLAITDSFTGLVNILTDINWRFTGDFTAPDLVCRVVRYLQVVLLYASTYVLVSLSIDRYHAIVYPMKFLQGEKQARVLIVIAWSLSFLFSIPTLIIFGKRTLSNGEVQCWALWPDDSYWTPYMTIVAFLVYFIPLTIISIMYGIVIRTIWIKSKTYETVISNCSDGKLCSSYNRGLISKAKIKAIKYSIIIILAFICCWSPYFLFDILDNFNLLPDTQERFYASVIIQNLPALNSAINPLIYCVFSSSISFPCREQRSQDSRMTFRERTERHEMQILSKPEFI
HTT aggregate: reduces HttQ103-GFP aggregates in PC12 cells. PC12 HttQ103-GFP aggregates, Acumen cytometry, 40 h. Potency, µM (titrated, usually from 46.1 µM), usual class: inhibitors. actives 1.1% (n = 220,000). AID 1688; also: nearly all actives have a fitted effect of over 60% in size
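Quantitative HTS on tebufenozide-induced (100 nM) PC12 cells stably expressing polyQ103 Huntingtin exon 1–GFP. Reduction of bright GFP aggregates, detected by laser scanning cytometry after lysis, identified actives across the titration.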
A number is an active result; 0 = inactive; ? = inconclusive; - = no result shown; ! = repeats disagree; [ ] = dose if it differs, or a comment. Unless noted, calls follow the shape of the dose curve; as a rule, active = well fitted curve in the direction sought with a large enough effect; inconclusive = small, poorly fitted or top-dose-only effect, or another doubt; inactive = no such curve, though single readings can be large; an effect the other way counts as inactive or inconclusive.

SMILES | HTT cytoprotect | Epigenetic reg | Lamin A splicing | NPSR antagonist | HTT aggregate
COc1cc(SC)ccc1C(=O)NC(C)C | 12.6µM | 0 | 0 | 0 | 0
COc1ccc(-n2c(-c3ccc(Br)cc3)c[n+]3c2CCCCC3)cc1 | 0[10 µM] | 0 | ? | 0 | 2.24µM
CCOC(=O)Oc1c(OC)cc(C(=O)O[C@H]2C[C@H]3CN4CCc5c([nH]c6cc(OC)ccc56)[C@@H]4C[C@H]3[C@@H](C(=O)OC)[C@@H]2OC)cc1OC | ? | 0 | ? | - | 0
CCOc1ccc(OCC)c(NC(=O)c2ccc(CNc3c(N4CCOCC4)c(=O)c3=O)cc2)c1 | 3.16µM | 0 | 0 | 0 | ?
COc1cc(OC)c(NC(=O)CN2C(=O)CCn3nc(-c4cccn4C)cc32)cc1Cl | - | 0 | 0 | - | -
CCC(=O)OCCNc1cc(Sc2nc3ccccc3s2)c2nonc2c1[N+](=O)[O-] | 0 | ? | 0 | ? | ?
Cc1ccsc1CN(C(=O)c1oc2cc(Br)ccc2c1C)C1CCS(=O)(=O)C1 (configuration not stated) | - | 0 | - | - | -
Cc1sc2ncnc(N3CCN(CCOc4ccc(Cl)cc4)CC3)c2c1C | 0 | 0 | ? | 0 | 2µM
COc1ccccc1CNCCCCCCNCCCCCCCCNCCCCCCNCc1ccccc1OC | 0 | 0 | ? | 13µM | -
CC(NC(=O)Nc1nnc(C(F)(F)F)s1)(C(F)(F)F)C(F)(F)F | 0 | 0 | ? | 10µM | 2.24µM
CCS(=O)(=O)c1nnnn1-c1ccccc1S(C)(=O)=O | 12.6µM | 0 | ? | 0 | -
CCN(Cc1ccccc1)C(=O)c1nc(-c2cccc(F)c2)n2c1CCCCC2 | - | 0 | 0 | - | -
Cc1ccc(Cn2nnc3c(=O)[nH]c(C(=O)NCc4ccco4)nc32)cc1 | 0 | 0 | 0 | 0 | 0
CC(=O)c1c(C)n(-c2ccccc2)c2ccc(O)cc12 | 0 | 0 | ? | 0 | 10µM
Cc1noc(C)c1-c1ccc2ncnc(NCCN3CCOCC3)c2c1 | 0 | - | 10µM | - | -
O=[N+]([O-])/C(=C\Nc1ccccc1Cl)S(=O)(=O)c1ccccc1 | 0 | 0 | ? | 0 | 0
CCCCC1=CC2=C(c3ccco3)C(=O)C(C)(OC(=O)c3ccc(OC)cc3)C(=O)C2=CN1Cc1ccc(OC)cc1 (configuration not stated) | 0[10 µM] | ? | 0[9.22 µM] | 0 | 0[9.22 µM]
Cc1cc(=O)c2ccc3ccccc3c2[nH]1 | 0 | 0 | 0 | 0 | ?
O=C(Nc1ccc(Cl)cc1)N1CCC(c2nc(-c3cccs3)no2)CC1 | 0 | 0 | ? | 0 | ?
CCOC(=O)CC(NC(=O)c1cc2cc(Br)cc(OC)c2oc1=O)c1ccc(OC)cc1 (configuration not stated) | - | 0 | - | - | -
CCOC(=O)Cn1c(=O)n(CC2CCCO2)c2nc(-c3ccc(C(C)C)cc3)nc(C(N)=O)c21 (configuration not stated) | - | 0 | ? | - | -
CC[C@]1(O)CC2CN(CCc3c([nH]c4ccccc34)[C@@](C(=O)OC)(c3cc4c(cc3OC)N(C)[C@H]3[C@@](O)(C(=O)OC)[C@H](OC(C)=O)[C@]5(CC)C=CCN6CC[C@]43[C@@H]65)C2)C1 (some centres not stated) | 0 | - | - | - | 0
Cc1cc(C)n(C(=O)/C(C#N)=N\Nc2ccccc2[N+](=O)[O-])n1 | 0 | 0 | 0 | 0 | 0
Cc1cccc(C(=O)NC2(C(F)(F)F)N=C(c3ccccc3)N(Cc3ccccc3)C2=O)c1 (configuration not stated) | - | 0 | - | - | -
O=C(CSc1nc2c(oc3ccccc32)c(=O)n1Cc1ccco1)Nc1cccc(Cl)c1 | - | 0 | - | - | -
SMILES | HTT cytoprotect | Epigenetic reg | Lamin A splicing | NPSR antagonist | HTT aggregate
CN1CC=C2C(C#N)=C(N)C(C#N)(C#N)C(c3ccsc3)C2C1 (configuration not stated) | 0 | 0 | 0 | 0 | 0
CCOC(=O)c1c(C)oc2ccc(OC(=O)COc3c(F)c(F)c(F)c(F)c3F)cc12 | - | 0 | ? | 0 | 13µM
Clc1ccc(Nc2ncnc3c2cnn3-c2ccccc2)cc1 | 0 | 0 | 0 | 0 | 3.5µM
Cc1cccc(C)c1NC(=O)C(C)c1ccc(-c2ccccc2)c(F)c1 (configuration not stated) | 0 | 0 | ? | ? | 18µM
Cc1ccc(-c2noc(-c3ccccc3NC(=O)c3ccccc3)n2)cc1 | - | 0 | - | - | -
Cc1cccc(NC(=O)c2cc([N+](=O)[O-])ccc2N2CCCCC2)n1 | - | 0 | - | 10µM | 0
CC1CCC(C(=O)NC(C(=O)OCC(=O)c2ccc(Br)cc2)C(C)C)CC1 (configuration not stated) | - | 0 | - | - | -
O=C(O)CCSCc1ccccc1 | 0[10 µM] | - | - | - | -
CCN(CC)c1ccc2cc(S(=O)(=O)c3ccc(Cl)cc3)c(=O)oc2c1 | - | ? | ? | 0 | 0
O=C(c1nnsc1S(=O)c1ccc(Cl)cc1)N1CCOCC1 (configuration not stated) | 0 | 0 | 0[9.22 µM] | 0 | 11µM
CCCCCCn1c(NCC)nc2c1c(=O)n(C)c(=O)n2C | 0[0.074 µM] | 0 | ? | 0 | 3.98µM
O=C(Nc1ccc(C(=O)N2CCOCC2)cc1)Nc1cccc(Cl)c1 | 0[10 µM] | 0 | ? | 0 | 11µM
CCC1(C)Cc2c(sc3nc(SC)n(Cc4ccccc4)c(=O)c23)CO1 (configuration not stated) | 0 | 0 | 0 | ? | ?
O=c1[nH]c(=O)n(Cc2ccccc2)c2c1C(C(F)(F)F)(C(F)(F)F)N=C(c1ccco1)N2 | 0 | 0 | 0 | 0 | ?
CC(C)n1c(NCCc2ccccc2)nc2c1c(=O)n(C)c(=O)n2C | 0[10 µM] | 0 | ? | 0 | 11µM
CC(=O)Nc1ccc(-n2c(=O)c3ccccc3c3ccccc3c2=O)cc1 | 0[10 µM] | 0 | 0 | 0 | 0[9.22 µM]
N=c1n(CC(=O)O)c2ccccc2n1Cc1ccccc1Cl | 0[0.074 µM] | 0 | 0 | 0 | 0
CC(=O)Nc1cc(OC(C)=O)c2nonc2c1OC(C)=O | 0 | 0 | ? | ? | 7.1µM
C=CCN1C(C(=O)c2ccccc2)=C(OC(=O)COc2ccccc2)c2ccccc2S1(=O)=O | 0[10 µM] | 0 | ? | 0 | 12.6µM
COC(=O)c1sccc1NC(=O)c1ccc(C)o1 | 0 | 0 | 0 | 0 | 0
Nc1ncnc2c1ncn2[C@@H]1O[C@@H](CO)[C@H](O)[C@H]1O | 0 | 0 | ? | - | -
Cc1nc2ccc(NS(=O)(=O)c3c(C)c(C)cc(C)c3C)cc2s1 | 0 | 0 | ? | 0 | 13µM
Cc1cccc(-c2nc(CSc3nncn4c3cc3sccc34)c(C)o2)c1 | - | 0 | - | - | -
O=C1C=C(c2ccccc2)C(=O)N1Nc1ccccc1 | 0 | 0 | 0 | 12.6µM | 0
CCCSc1cc(NCCOC(=O)CCC)c([N+](=O)[O-])c2nonc12 | 0[10 µM] | 0 | ? | 0 | 0
CC(=O)Nc1nonc1NC(C)=O | 0[10 µM] | 0 | 0 | 0 | 0
O=c1[nH]c2ccc([N+](=O)[O-])cc2nc1/C=C(\O)c1ccccc1 | 0[10 µM] | 6.3µM | - | 0 | 0[9.22 µM]
O=C(c1cc2ccc3cccnc3c2[nH]1)N1CCN(c2cccc(C(F)(F)F)c2)CC1 | - | 0 | 0 | - | -
O=c1[nH]n2c(=O)c3c([nH]c2c1N=Nc1cccc(C(F)(F)F)c1)CCCC3 | 0[10 µM] | 0 | ? | 13µM | ?
CCOC(=O)N1CC=C2C(C#N)=C(N)C(C#N)(C#N)[C@H](c3ccsc3)[C@H]2C1 | 0 | 0 | 0 | 0 | 0.56µM
